Results published in paper PMC7862700, “An all-to-all approach to the identification of sequence-specific readers for epigenetic DNA modifications on cytosine”.

Key:
Assay in all cases: DAPPL (digital affinity profiling via proximity ligation, sequencing); 10 mM Tris-HCl pH 7.5, 50 mM NaCl, 1 mM DTT, 4% glycerol, room temperature, 30 min; GST-TFs on glutathione beads, 16-mer random dsDNA library, 0.1% formaldehyde crosslink after washing; high values mean tight binding
FEV = molecular target: T1, FEV (Homo sapiens, UniProt Q99581 1-238); settings: protein: recombinant; tags: N-terminal GST; dsDNA, one strand shown
T1 sequence: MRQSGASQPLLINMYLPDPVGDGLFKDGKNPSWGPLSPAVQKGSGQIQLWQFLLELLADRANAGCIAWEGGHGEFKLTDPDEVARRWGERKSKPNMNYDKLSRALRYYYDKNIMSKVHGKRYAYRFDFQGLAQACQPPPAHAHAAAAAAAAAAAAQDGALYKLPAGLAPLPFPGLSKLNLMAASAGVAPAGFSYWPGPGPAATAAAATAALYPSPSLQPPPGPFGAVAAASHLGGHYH
Outline: (§1)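 Beads coated with glutathione captured GST-fused human transcription factors that had been expressed in yeast, and the factors were then given DNA barcodes and pooled with a tag-only sample. The pools were incubated with 200 nmole of a random double-stranded 16-mer DNA library in Tris/NaCl/DTT/glycerol buffer for 30 min at room temperature, washed, crosslinked with 0.1% formaldehyde and proximity-ligated with BsaI/T4 ligase at 37 °C for 1 h. PCR amplification and Illumina NextSeq500 sequencing came last. Binding signal is each hexamer's read frequency for a factor divided by its frequency for the tag-only sample.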

ETV5 = ETV5 (Homo sapiens, UniProt P41161 1-510); settings: protein: recombinant; tags: N-terminal GST; dsDNA, one strand shown
ETV5, sequence (P41161 whole entry): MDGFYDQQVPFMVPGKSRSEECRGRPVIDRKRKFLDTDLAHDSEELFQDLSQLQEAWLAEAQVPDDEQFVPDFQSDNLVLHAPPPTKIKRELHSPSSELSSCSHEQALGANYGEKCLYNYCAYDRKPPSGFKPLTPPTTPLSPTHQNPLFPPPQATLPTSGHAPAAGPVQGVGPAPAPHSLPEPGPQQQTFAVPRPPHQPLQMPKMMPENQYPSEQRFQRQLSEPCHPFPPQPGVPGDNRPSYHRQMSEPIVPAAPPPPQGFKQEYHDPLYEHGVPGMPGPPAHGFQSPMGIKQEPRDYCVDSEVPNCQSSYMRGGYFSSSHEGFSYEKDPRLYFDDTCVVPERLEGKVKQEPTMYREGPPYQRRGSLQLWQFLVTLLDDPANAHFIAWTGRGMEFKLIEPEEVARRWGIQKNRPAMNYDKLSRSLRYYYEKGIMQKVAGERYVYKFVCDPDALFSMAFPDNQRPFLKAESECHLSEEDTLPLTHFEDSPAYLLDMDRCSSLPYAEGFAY
Outline: as §1

HSF1 = HSF1 (Homo sapiens, UniProt Q00613 1-529); settings: protein: recombinant; tags: N-terminal GST; chain copies: 3; dsDNA, one strand shown
HSF1, sequence (Q00613 whole entry): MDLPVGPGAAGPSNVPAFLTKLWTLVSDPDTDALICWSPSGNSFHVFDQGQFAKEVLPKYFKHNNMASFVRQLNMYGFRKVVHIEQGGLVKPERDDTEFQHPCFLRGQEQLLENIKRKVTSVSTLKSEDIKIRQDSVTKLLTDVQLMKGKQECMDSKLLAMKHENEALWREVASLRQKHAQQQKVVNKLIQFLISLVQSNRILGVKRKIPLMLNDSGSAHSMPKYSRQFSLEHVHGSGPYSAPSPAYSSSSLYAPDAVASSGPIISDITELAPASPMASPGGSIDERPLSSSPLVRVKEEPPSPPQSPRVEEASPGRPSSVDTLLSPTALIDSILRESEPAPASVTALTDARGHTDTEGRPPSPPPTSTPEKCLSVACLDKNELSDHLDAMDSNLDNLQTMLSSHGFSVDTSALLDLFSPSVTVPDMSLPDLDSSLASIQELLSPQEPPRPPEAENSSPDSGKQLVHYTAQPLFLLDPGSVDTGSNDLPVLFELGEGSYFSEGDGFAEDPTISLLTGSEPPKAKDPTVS
Outline: as §1

SPIC = molecular target: T2, SPIC (Homo sapiens, UniProt Q8N5J4 1-248); settings: protein: recombinant; tags: N-terminal GST; dsDNA, one strand shown
T2 sequence: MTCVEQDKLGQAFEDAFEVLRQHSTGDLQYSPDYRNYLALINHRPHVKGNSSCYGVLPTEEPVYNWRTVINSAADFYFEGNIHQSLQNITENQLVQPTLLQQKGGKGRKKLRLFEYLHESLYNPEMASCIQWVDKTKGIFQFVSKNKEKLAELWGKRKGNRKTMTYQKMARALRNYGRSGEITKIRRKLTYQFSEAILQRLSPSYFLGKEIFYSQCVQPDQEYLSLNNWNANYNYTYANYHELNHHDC
Outline: as §1

ELF4 = ELF4 (Homo sapiens, UniProt Q99607 1-663); settings: protein: recombinant; tags: N-terminal GST; dsDNA, one strand shown
ELF4, sequence (Q99607 whole entry): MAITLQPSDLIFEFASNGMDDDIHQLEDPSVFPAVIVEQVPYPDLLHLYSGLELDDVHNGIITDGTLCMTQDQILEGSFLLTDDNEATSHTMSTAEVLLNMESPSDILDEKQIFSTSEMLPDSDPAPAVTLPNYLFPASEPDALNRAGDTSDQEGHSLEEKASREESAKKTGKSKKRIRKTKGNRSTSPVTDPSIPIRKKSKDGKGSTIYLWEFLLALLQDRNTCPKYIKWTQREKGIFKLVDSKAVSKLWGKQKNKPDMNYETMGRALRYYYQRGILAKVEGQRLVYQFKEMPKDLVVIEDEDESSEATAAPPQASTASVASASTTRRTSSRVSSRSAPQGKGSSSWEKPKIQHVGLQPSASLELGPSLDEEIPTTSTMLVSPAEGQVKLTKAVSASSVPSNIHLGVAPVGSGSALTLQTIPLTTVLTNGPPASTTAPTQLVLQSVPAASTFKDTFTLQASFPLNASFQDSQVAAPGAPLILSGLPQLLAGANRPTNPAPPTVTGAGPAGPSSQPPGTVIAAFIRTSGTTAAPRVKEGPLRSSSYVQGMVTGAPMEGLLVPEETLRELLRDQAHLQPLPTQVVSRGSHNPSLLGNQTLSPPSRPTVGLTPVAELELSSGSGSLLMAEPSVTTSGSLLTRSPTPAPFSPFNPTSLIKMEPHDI
Outline: as §1

ELK4 = molecular target: T3, ELK4 (Homo sapiens, UniProt P28324-2 1-405); settings: protein: recombinant; tags: N-terminal GST; dsDNA, one strand shown
T3 sequence: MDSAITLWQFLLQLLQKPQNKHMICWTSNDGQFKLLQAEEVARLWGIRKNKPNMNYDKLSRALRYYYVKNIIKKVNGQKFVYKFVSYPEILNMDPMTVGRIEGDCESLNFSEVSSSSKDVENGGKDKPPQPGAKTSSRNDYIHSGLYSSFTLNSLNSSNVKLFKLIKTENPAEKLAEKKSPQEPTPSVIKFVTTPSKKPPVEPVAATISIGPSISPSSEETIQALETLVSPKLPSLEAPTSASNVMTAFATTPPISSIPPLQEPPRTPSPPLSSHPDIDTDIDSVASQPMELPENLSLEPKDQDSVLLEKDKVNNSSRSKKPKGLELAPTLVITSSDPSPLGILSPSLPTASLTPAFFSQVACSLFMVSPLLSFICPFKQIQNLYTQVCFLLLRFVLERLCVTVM
Outline: as §1

ETV2 = molecular target: T4, ETV2 (Homo sapiens, UniProt O00321 1-342); settings: protein: recombinant; tags: N-terminal GST; dsDNA, one strand shown
T4 sequence: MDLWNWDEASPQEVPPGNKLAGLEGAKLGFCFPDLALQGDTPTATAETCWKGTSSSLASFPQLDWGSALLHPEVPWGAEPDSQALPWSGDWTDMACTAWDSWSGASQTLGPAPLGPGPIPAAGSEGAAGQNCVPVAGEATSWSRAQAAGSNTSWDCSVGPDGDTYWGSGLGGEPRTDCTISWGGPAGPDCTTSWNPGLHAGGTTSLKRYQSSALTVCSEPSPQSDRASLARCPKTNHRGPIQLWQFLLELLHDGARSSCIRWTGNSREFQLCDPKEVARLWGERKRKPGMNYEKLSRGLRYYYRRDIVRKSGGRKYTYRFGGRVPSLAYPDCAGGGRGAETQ
Outline: as §1

ELF3 = molecular target: T5, ELF3 (Homo sapiens, UniProt P78545 1-371); settings: protein: recombinant; tags: N-terminal GST; dsDNA, one strand shown
T5 sequence: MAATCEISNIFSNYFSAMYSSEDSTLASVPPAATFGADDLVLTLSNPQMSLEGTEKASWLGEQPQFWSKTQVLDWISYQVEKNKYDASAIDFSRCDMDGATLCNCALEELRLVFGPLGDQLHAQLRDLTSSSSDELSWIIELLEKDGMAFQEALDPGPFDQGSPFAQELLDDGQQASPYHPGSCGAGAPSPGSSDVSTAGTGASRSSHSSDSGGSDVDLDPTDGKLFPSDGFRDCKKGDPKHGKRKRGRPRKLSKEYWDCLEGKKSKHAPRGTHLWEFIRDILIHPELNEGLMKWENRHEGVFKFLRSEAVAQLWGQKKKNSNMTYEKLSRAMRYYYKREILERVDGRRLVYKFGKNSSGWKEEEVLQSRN
Outline: as §1

CRX = CRX (Homo sapiens, UniProt O43186 1-299); settings: protein: recombinant; tags: N-terminal GST; dsDNA, one strand shown
CRX, sequence (O43186 whole entry): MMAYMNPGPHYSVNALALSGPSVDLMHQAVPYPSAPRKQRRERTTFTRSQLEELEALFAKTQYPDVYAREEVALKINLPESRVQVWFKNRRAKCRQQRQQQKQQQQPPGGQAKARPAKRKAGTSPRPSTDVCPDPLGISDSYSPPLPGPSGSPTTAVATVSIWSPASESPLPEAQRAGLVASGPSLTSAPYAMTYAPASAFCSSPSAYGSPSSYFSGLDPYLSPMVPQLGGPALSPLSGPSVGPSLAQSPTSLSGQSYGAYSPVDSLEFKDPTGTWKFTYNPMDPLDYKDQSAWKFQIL
Outline: as §1

ETV1 = ETV1 (Homo sapiens, UniProt P50549 1-477); settings: protein: recombinant; tags: N-terminal GST; dsDNA, one strand shown
ETV1, sequence (P50549 whole entry): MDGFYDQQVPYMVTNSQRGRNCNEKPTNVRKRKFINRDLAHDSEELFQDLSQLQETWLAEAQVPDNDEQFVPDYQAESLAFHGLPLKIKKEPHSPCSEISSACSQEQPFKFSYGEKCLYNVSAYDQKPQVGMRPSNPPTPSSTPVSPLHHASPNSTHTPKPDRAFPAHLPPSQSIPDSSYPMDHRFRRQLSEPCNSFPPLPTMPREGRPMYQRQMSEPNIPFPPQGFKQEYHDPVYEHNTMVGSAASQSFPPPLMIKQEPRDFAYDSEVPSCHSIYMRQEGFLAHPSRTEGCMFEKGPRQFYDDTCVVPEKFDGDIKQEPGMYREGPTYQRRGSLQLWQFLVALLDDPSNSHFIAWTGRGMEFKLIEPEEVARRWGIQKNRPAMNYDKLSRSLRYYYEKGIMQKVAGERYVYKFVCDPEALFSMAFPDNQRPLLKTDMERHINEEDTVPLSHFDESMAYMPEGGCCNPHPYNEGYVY
Outline: as §1

ERF = molecular target: T6, ERF (Homo sapiens, UniProt P50548 1-548); settings: protein: recombinant; tags: N-terminal GST; dsDNA, one strand shown
T6 sequence: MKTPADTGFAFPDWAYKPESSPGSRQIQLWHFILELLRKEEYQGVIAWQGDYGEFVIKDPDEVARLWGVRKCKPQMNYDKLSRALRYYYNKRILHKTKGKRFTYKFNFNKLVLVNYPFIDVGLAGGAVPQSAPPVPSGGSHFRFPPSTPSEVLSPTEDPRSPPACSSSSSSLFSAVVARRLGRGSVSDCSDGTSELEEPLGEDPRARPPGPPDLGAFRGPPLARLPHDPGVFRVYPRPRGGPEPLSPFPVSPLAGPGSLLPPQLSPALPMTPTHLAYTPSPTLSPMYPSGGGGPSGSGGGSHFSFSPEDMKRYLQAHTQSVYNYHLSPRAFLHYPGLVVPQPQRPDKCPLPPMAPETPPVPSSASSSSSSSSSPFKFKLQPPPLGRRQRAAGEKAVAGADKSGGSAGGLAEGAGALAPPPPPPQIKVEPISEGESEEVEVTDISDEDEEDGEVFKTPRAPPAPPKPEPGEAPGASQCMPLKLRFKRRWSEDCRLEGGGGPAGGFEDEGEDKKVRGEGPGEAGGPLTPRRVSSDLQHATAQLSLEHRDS
Outline: as §1

ETV3L = molecular target: T7, ETV3L (Homo sapiens, UniProt Q6ZN32 1-361); settings: protein: recombinant; tags: N-terminal GST; dsDNA, one strand shown
T7 sequence: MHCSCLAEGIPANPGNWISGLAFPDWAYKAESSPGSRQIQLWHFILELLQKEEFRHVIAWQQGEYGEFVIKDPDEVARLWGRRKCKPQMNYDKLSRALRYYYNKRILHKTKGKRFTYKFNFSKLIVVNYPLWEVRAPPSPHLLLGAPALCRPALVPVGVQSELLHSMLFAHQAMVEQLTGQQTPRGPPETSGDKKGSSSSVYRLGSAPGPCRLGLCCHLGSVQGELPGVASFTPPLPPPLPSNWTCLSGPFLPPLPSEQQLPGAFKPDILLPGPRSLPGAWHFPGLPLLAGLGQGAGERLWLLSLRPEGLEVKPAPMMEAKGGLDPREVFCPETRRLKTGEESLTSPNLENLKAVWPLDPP
Outline: as §1

ETS2 = molecular target: T8, ETS2 (Homo sapiens, UniProt P15036 1-469); settings: protein: recombinant; tags: N-terminal GST; dsDNA, one strand shown
T8 sequence: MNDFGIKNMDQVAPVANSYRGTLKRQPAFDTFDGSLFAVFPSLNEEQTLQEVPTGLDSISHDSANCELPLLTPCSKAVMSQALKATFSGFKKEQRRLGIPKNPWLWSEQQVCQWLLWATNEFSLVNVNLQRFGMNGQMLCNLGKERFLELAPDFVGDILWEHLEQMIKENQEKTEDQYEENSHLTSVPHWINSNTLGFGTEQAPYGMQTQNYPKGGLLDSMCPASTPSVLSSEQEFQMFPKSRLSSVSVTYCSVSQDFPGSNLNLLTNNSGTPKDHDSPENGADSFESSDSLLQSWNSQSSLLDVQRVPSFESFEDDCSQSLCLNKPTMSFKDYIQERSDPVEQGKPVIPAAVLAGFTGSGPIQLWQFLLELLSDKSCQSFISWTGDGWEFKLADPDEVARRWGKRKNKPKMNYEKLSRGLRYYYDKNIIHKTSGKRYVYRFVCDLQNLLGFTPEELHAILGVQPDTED
Outline: as §1

SPDEF = molecular target: T9, SPDEF (Homo sapiens, UniProt O95238 1-335); settings: protein: recombinant; tags: N-terminal GST; dsDNA, one strand shown
T9 sequence: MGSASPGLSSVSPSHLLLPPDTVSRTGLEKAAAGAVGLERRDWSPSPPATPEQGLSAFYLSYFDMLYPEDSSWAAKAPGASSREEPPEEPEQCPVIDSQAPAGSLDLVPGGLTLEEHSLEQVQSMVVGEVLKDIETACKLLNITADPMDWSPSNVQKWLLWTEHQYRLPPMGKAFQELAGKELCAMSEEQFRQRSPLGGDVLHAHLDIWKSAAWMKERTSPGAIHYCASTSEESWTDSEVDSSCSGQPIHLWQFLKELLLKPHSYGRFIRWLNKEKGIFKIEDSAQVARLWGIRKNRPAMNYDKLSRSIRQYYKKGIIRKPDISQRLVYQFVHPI
Outline: as §1

ETV7 = molecular target: T10, ETV7 (Homo sapiens, UniProt Q9Y603 1-341); settings: protein: recombinant; tags: N-terminal GST; dsDNA, one strand shown
T10 sequence: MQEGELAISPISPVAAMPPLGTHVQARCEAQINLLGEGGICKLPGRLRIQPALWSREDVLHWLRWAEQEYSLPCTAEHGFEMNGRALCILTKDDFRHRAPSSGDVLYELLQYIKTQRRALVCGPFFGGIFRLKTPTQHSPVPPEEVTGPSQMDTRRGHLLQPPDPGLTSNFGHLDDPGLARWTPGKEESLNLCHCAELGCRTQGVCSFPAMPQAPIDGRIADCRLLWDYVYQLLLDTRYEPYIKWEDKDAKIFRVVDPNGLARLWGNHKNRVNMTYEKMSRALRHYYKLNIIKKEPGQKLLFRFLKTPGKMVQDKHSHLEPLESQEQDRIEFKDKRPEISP
Outline: as §1

ELF5 = molecular target: T11, ELF5 (Homo sapiens, UniProt Q9UKW6-2 1-255); settings: protein: recombinant; tags: N-terminal GST; dsDNA, one strand shown
T11 sequence: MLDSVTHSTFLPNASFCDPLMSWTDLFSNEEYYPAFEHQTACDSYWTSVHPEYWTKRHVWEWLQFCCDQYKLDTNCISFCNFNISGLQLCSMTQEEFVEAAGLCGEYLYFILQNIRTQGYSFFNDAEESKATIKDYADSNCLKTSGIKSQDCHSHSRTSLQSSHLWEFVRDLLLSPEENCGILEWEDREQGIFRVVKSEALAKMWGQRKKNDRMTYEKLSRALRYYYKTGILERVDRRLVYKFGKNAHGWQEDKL
Outline: as §1

ETV3 = molecular target: T12, ETV3 (Homo sapiens, UniProt P41162-2 1-143); settings: protein: recombinant; tags: N-terminal GST; dsDNA, one strand shown
T12 sequence: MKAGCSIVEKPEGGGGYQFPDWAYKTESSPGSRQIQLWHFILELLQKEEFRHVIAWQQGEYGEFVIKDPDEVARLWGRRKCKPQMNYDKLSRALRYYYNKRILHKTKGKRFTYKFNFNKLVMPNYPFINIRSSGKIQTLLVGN
Outline: as §1

ETV6 = ETV6 (Homo sapiens, UniProt P41212 1-452); settings: protein: recombinant; tags: N-terminal GST; dsDNA, one strand shown
ETV6, sequence (P41212 whole entry): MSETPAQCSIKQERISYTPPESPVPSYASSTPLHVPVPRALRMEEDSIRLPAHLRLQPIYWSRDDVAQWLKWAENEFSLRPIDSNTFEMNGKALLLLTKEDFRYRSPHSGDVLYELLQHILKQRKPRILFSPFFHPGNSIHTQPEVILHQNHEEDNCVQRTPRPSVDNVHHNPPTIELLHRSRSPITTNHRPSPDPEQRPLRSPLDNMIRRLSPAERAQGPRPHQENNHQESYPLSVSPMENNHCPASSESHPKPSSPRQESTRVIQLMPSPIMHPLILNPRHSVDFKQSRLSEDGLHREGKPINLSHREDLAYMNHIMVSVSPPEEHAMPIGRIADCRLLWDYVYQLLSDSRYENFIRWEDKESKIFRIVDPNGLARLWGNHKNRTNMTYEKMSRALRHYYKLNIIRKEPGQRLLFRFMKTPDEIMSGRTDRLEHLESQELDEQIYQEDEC
Outline: as §1

TTTAAA
binding signal (FEV): 1.25 fold enrichment (6-mer frequency, TF over GST control) | binding signal (ETV5): 1.21 fold enrichment (6-mer frequency, TF over GST control) | binding signal (HSF1): 1.64 fold enrichment (6-mer frequency, TF over GST control) | binding signal (SPIC): 1.02 fold enrichment (6-mer frequency, TF over GST control) | binding signal (ELF4): 1.19 fold enrichment (6-mer frequency, TF over GST control) | binding signal (ELK4): 1.37 fold enrichment (6-mer frequency, TF over GST control) | binding signal (ETV2): 1.44 fold enrichment (6-mer frequency, TF over GST control) | binding signal (ELF3): 1.28 fold enrichment (6-mer frequency, TF over GST control) | binding signal (CRX): 2.15 fold enrichment (6-mer frequency, TF over GST control) | binding signal (ETV1): 1.2 fold enrichment (6-mer frequency, TF over GST control) | binding signal (ERF): 1.31 fold enrichment (6-mer frequency, TF over GST control) | binding signal (ETV3L): 1.35 fold enrichment (6-mer frequency, TF over GST control) | binding signal (ETS2): 1.26 fold enrichment (6-mer frequency, TF over GST control) | binding signal (SPDEF): 1.16 fold enrichment (6-mer frequency, TF over GST control) | binding signal (ETV7): 1.36 fold enrichment (6-mer frequency, TF over GST control) | binding signal (ELF5): 1.19 fold enrichment (6-mer frequency, TF over GST control) | binding signal (ETV3): 1.22 fold enrichment (6-mer frequency, TF over GST control) | binding signal (ETV6): 1.27 fold enrichment (6-mer frequency, TF over GST control)
